We go through 133 molecules from ChEMBL document CHEMBL4513160, “CO-ADD screening of MMV (CH) - Small Polar Library”.

Hit rate of the full screen: of about 21,000 compounds, fewer than 10 showed an effect of 50% or more. Not all results are given here. Results with a measured potency or affinity are listed apart.

The experiment concerns Acinetobacter baumannii. As to conditions: Concentration 300 ug.mL-1; ASSAY_TEST Inhibition of Bacterial Growth; detection method Absorption (OD600); MEDIA CAMHB; plate type 384well; NBS; CORNING #3640; time 18 hr.
The term Inhibition denotes the change of the read-out against control, counted positive when it falls. As for `NS(=O)(=O)N1CCCNCC1`, the Inhibition was 17.02%.
Consider `CCN(CC)C(=O)NCC[S+]([O-])C(C)(C)C` (stereo not drawn), for which the Inhibition amounted to 4.98%.
Then `CN(CCc1ccc(Br)cc1)C(=O)CCCN`, with 4.12%; and `CNC(=O)c1c(C)cccc1NCCCOC`, with 4.81%.
Regarding `COc1ccc(OCCCC(=O)NCCN(C)C)cc1`, the Inhibition is 9.28%.
On to `COCCN1CCCN(C(=O)C(C)C)CC1`, for which the Inhibition was -1.05%.
For the molecule `O=C1CN(C(=O)c2ccn(-c3ccccc3)n2)CCN1`, the Inhibition came out at 1.11%.
Turning to `NC1CCN(CC(=O)N2CCOCC2)CC1`, the Inhibition is given as 3.07%.
As for `CC(O)(CN)C(F)(F)F` (stereo not drawn), the Inhibition was -3.1%.
In the case of `CC(N)CCNS(=O)(=O)c1ccccc1` (stereo not drawn), the Inhibition is 10.98%.
For the molecule `NCC(=O)NCc1ccncc1`, the Inhibition is listed as 9.5%.
With `O=C(Nc1cccc(CN2CCCC2=O)c1)C1CC1`, the Inhibition was determined as 1.2%.
Then `CC(C)CCNC(=O)CCn1cc(Br)ccc1=O`, with 8.21%; and `COc1ccc(C(=O)NCC2(C)COC2)c(F)c1F`, with 4.61%.
Then `CO[C@@H]1CN[C@@H](c2nc(C)no2)C1`, with -0.59%; and `COCc1cccc(-c2nc(C3CCOC3)no2)n1` (stereo not drawn), with 9.25%.
The same measure for `Cc1cc(=O)cc(C(=O)N2CCCC(C)(C#N)C2)o1` (stereo not drawn): 0.52%; for `CN(CCCS(C)(=O)=O)CC1CCN(CCO)CC1`: 0.5%.
Take `O=C(c1cncc(F)c1)N1CC(N2CCCCC2)C1`: the Inhibition is listed as 2.2%.
As for `CN(CC1CCOCC1)C(=O)NCc1ccco1`, the Inhibition is listed as 4.16%.
On to `Cn1ccnc1CN(Cc1ccc(CO)o1)C1CC1`, for which the Inhibition came out at 10.44%.
With `Cc1nc(C(C)(C)N)sc1C`, the Inhibition turned out to be 11.05%.
Consider `Nc1nc(CCCNC(=O)Cc2ccsc2)cs1`, for which the Inhibition was found to be 10.16%.
For `Cn1nnnc1SCc1cc(Cl)c2c(c1)OCCO2`, the Inhibition turned out to be 3.66%.
`O=S(=O)(c1ccco1)N1CCOCc2ccccc21`: the Inhibition is 6.19%.
The same measure for `N#Cc1ccc(OCC(O)CN2CCSCC2)cc1` (stereo not drawn): 10.14%; for `Cc1cccc(C2NCCNC2=O)c1` (stereo not drawn): 12.66%; for `COCCN(Cc1cnn(C)c1)C(=O)C1CCNC1` (stereo not drawn): 2.42%.
The same measure for `CN1CCN(C(C)(C)CNC(=O)Nc2cn[nH]c2)CC1`: -0.91%.
The same measure for `O=C(NCCCOC(F)F)NCc1ccc(Br)o1`: 3.72%; for `O=C(NC1CCCOc2ccc(F)cc21)c1c[nH]nn1` (stereo not drawn): 8.95%.
Turning to `COC(=O)CN1CCN(C(=O)N(C)C)CC1`, the Inhibition came to 20.07%.
Then `COc1ccc(SCC(=O)NC2CCN(C)CC2)cc1`, with 2.47%; and `COCCN(C)C[C@@H]1CN(C(=O)C2CCC2)C[C@@H]1CO`, with 6.32%.
In the case of `CN(CCS(=O)(=O)c1ccc(Cl)cc1)CC(=O)N(C)C`, the Inhibition is reported as -3.7%.
The same measure for `CSCC(=O)NC1CCCC1`: 5.49%; for `CCS(=O)(=O)NCCCNS(=O)(=O)c1ccc(C)cc1`: 0.89%.
The same measure for `COc1ccc(Cl)cc1NC(=O)NC1CCS(=O)(=O)C1` (stereo not drawn): 6.86%.
Then `O=C(Nc1ccc(NC(=O)C2CC2)nc1)c1ccsc1`, with 12.11%; and `COCCOCC(=O)N(C)C(C)c1ccncn1` (stereo not drawn), with 0.44%.
As for `CCN(C(=O)CN1CCNC(=O)C1)c1ccc(F)cc1`, the Inhibition is 7.47%.
As to `CNC[C@@H]1C[C@@H](O)CN1`, the Inhibition is given as 4.99%.
Then `CC(C)c1noc(CN2CCSCC2)n1`, with 17.17%; and `Cc1ccc(C(CN)N2CCOCC2)o1` (stereo not drawn), with 1.38%.
For `CCc1nc(CNCC2CCN(CCO)CC2)no1`, the Inhibition turned out to be 11.72%.
The same measure for `CCN(CC)C(C)CNC(=O)c1csc(NC(C)=O)n1` (stereo not drawn): 5.75%; for `COCC(=O)Nc1ccc(-n2cccn2)nc1`: -2.46%; for `CCC(C)(CO)NC(=O)c1sc(COC)nc1C` (stereo not drawn): 6.56%.
Then `CCC(N)C(=O)N1CCOCC1` (stereo not drawn), with 3.92%; and `CC[C@H](N)C(=O)N1CC(Oc2c(C)cccc2C)C1`, with 6.21%.
For `O=C(NC1CCCOC1)c1ccc2c(c1)OCCO2` (stereo not drawn), the Inhibition was found to be 9.3%.
As for `CCCN1CCC(N2CCC(C(N)=O)CC2)CC1`, the Inhibition is listed as -0.38%.
The same measure for `NC1CCN(Cc2ccc(F)c(F)c2)CC1`: 10.51%.
Then `COc1cn(-c2ccccc2)nc1C(=O)NCC(C)C`, with 12.56%.
Then `c1cncc(N2CCCCC2)c1`, with 8.5%; and `Cc1cc(CN)n(C)n1`, with 8.01%.
For the molecule `Cc1nc(CC(=O)NCC(C)n2ccnc2)cs1` (stereo not drawn), the Inhibition was 5.87%.
As to `CCc1noc(C(C)NC(=O)c2cccnc2C)n1` (stereo not drawn), the Inhibition worked out at 6.44%.
On to `COc1c(F)cccc1CN1C[C@H](O)[C@@H](N(C)C)C1`, for which the Inhibition was 9.85%.
Then `CC(C)(C)OC(=O)c1ncccc1N`, with 5.28%; and `CCC(=O)c1ccc(CN)cc1`, with 12.11%; and `CSCC(=O)Nc1ccc(C(=O)NCC(F)(F)F)cc1`, with 10.77%.
Take `CC(=O)N1CCN(CCNC(=O)c2cc(Br)c[nH]2)CC1`: the Inhibition stood at 4.86%.
Then `CNC(=O)C(C)(C)Oc1cccc(Cl)c1`, with 6.59%; and `O=C(C1CCC1)N(Cc1ccccn1)C1CC1`, with 0.99%.
Then `Cc1nccn1CC(=O)Nc1ccnn1C`, with 1.95%; and `CN(C)c1cc(CN)ccn1`, with 11.49%; and `CCn1nc(C)cc1C(=O)NCCCc1cccnc1`, with 7.13%.
With `O=C1CC(C(=O)N2CCCC3(CCCCC3)C2)CCN1` (stereo not drawn), the Inhibition stood at 7.27%.
Then `CCN(C)CCNC(=O)c1ccncc1I`, with 5.97%; and `O=C(c1ccco1)N1C[C@H](O)[C@@H](N2CCCCC2)C1`, with 9.48%.
Then `CNC(=O)c1cnc(OCC(F)(F)F)c(Cl)c1`, with 1.45%; and `CC(=O)N(C1CC1)C(C)c1ccccn1` (stereo not drawn), with 3.11%; and `O=C1NCCCCC1NS(=O)(=O)N1CCOCC1` (stereo not drawn), with 3.3%.
The same measure for `CCn1cc(NC(=O)C(C)n2cccn2)cn1` (stereo not drawn): 0.68%; for `CN(c1cccc(C(N)=O)c1)S(=O)(=O)c1ccccc1`: 7.68%; for `COc1cccc(NC(=O)NCC2CCN(C)CC2)c1`: 9.08%.
On to `Cc1cnccc1CN`, for which the Inhibition is 5.52%.
The same measure for `CN(Cc1nc(-c2ccc(F)cc2)cs1)CC(O)CO` (stereo not drawn): 8.94%.
Take `CC(C)CN1CC(CN)OC1=O` (stereo not drawn): the Inhibition was 2.13%.
The same measure for `O=C(CCN1CCc2[nH]cnc2C1)NCc1cccs1`: -3.55%; for `CCNS(=O)(=O)C1CCN(Cc2cc(F)cc(F)c2)C1` (stereo not drawn): -0.23%.
In the case of `C1CC(C2CCOC2)CCN1` (stereo not drawn), the Inhibition turned out to be 9.96%.
Then `CCS(=O)(=O)CCN(C)CCOc1cccc(C#N)c1`, with 3.26%; and `CC(N)c1nc2ccccc2n1C` (stereo not drawn), with -1.51%.
The same measure for `CCC(=O)NCCc1noc(COC)n1`: 8.83%.
As to `CCOc1cccc(C(C)NC(=O)CNC(C)=O)c1` (stereo not drawn), the Inhibition was 8.25%.
With `CCC(=O)N1CCN(C(=O)CC2CCCCC2)CC1`, the Inhibition is 6.05%.
The same measure for `CC1Cc2ccccc2N1CCN` (stereo not drawn): 14.26%; for `O=C1Nc2ccccc2C1C1CCNCC1` (stereo not drawn): 10.09%; for `Cc1cc(C)cc(OCC(=O)N2CCN[C@H](C)C2)c1`: 8.4%.
The same measure for `CC1=C(c2ccco2)CN(CC(N)=O)CC1`: 3.95%.
In the case of `O=C(Nc1cncc(Br)c1Cl)N1CCC(O)C1` (stereo not drawn), the Inhibition is given as -0.64%.
On to `NCc1cccc(N2CC=CC2)c1`, for which the Inhibition came to 6.5%.
Then `O=C(CCN1CCOCC1)Nc1cccc(Cl)c1`, with 5.94%; and `O=C(Cn1ccnc1)Nc1ccc(OC(F)F)cc1`, with 8%; and `CNC(=O)CSc1nnc(C2CC2)n1C`, with 5.97%.
As to `CC(=O)c1c(C)[nH]c(C(=O)OCC(=O)N(C)C)c1C`, the Inhibition stood at 5.39%.
Consider `NCc1ccc(-c2ccccc2)o1`, for which the Inhibition amounted to 16.01%.
The same measure for `CC(C)CCNC(=O)Nc1c[nH]c(=O)[nH]c1=O`: 6.3%; for `CCCNC(=O)Cn1ccnc1SC`: 10.93%.
On to `CNC(=O)c1cccc(CN)n1`, for which the Inhibition was 9.63%.
The same measure for `CN(C)[C@H]1CN(C(=O)c2ccncc2)C[C@@H]1C1CC1`: 10.19%; for `CCn1cnnc1CC1CCCNC1` (stereo not drawn): 9.33%.
Turning to `Cc1ccc(OC2CCN(C(=O)[C@@H](C)N)CC2)cc1`, the Inhibition was found to be 3.78%.
The same measure for `CN[C@@H](C)C(=O)N1CC(Oc2ccccc2OC)C1`: -2.39%; for `CC(C)NC(=O)C(C)N` (stereo not drawn): 9.53%; for `NC(c1ccc(Cl)cc1)c1ncon1` (stereo not drawn): 6.75%.
On to `O=C(Cn1ccc(=O)[nH]c1=O)NCc1cccnc1`, for which the Inhibition was 6.41%.
The same measure for `CCOc1cc(C)ccc1CN`: 7.86%; for `c1ncn(-c2ccc(NCC3CCOCC3)cc2)n1`: 5.37%.
Then `Cc1nn(C)c2nc(NCCC(=O)N3CCCC3)sc12`, with 3.37%; and `CNC(=O)[C@H]1CC[C@H](CNC(=O)c2cn[nH]c2)CC1`, with 6.17%; and `CC(C)C(=O)N1CCC(N)C1` (stereo not drawn), with 3.38%.
The same measure for `Cc1nc(CN(C)C(=O)NCc2ccccc2)no1`: 6.9%; for `CC(C)(C)OC(=O)N1CC(O)C1`: 5.37%.
As to `COC(=O)c1ccc(NC(=O)N2CCOC(C)C2)cc1` (stereo not drawn), the Inhibition came to 6.27%.
For `CSc1ccc(OCCN(C)CC(N)=O)cc1`, the Inhibition worked out at 7.33%.
The same measure for `CCOC(=O)c1csc(CNC(=O)c2ccc(C)o2)n1`: 0.25%; for `CN(CCN1CCCC1=O)C(=O)c1ccc(Br)cc1O`: 1.38%.
Then `CN[C@@H](CC(C)C)C(=O)NCCCc1csc(N)n1`, with -8.08%.
Then `COCC(=O)N1CCN(Cc2csc(C)n2)CC1`, with 2.61%.
`CCC(NC(=O)C1CC1)(C(N)=O)C(C)C` (stereo not drawn): the Inhibition is given as 2.37%.
Then `Cc1cccc(NC(=O)C2COCCO2)c1` (stereo not drawn), with 1.93%.
Then `CC(=O)N1CCCC(C(=O)NCCc2nnc(C)s2)C1` (stereo not drawn), with 6.35%; and `O=C(OCCC1CCCO1)c1ccncc1` (stereo not drawn), with -0.58%.
With `O=C(CCC(F)(F)F)N[C@H]1CCCNC1`, the Inhibition was found to be 10.33%.
With `CC(=O)N(C)CC(=O)Nc1ccccc1N1CCCC1`, the Inhibition came to 8.57%.
The same measure for `CN(C)c1nccc(N(C)CCn2cccn2)n1`: 7.7%.
The same measure for `CCN(C(=O)c1ccc(-c2ccco2)[nH]c1=O)C1CC1`: 3.27%.
Then `COCC(=O)Nc1ccc(OCc2ccccn2)cc1`, with 4.72%; and `COc1ccc(OCCN2CCNCC2)cc1`, with 8.28%.
With `CC(=O)NC(C(=O)N1CCSCC1)C(C)C` (stereo not drawn), the Inhibition came out at 3.97%.
